# Bioassay records as filed in PubChem BioAssay.
# Coupling enz: qHTS Assay for Inhibitors of Fructose-1,6-bisphosphate Aldolase from Giardia Lamblia: Coupling assay counterscreen. activity change, negative = inhibition, % at 58.2 µM, hits read low. 290,000 tested, 0.67% active. coupling enzyme system counterscreen, AmpLite Red fluorescence; in the data active means activity change below about -30%
#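 Counterscreen lacking aldolase: glyceraldehyde-3-phosphate coupling-enzyme reagent preincubated 10 min at RT with compound (at 57.5 uM final), then substrate/coupling system with AmpLite Red added; fluorescence read at 525/598 nm after 20 min RT.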
# Sfp PPTase inh: qHTS Assay for Inhibitors of Bacillus subtilis Sfp phosphopantetheinyl transferase (PPTase) | Biochemical Sfp PPTase activity, qHTS | 310,000 tested, 3.5% active | Potency, µM, inactives show largest response in the series, negative = inhibition, actives largely listed as inhibitors | AID 1490, 2009 | 4'-phosphopantetheinyl transferase ffp (Bacillus subtilis), Q9F4F7;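 further: the enzyme is Sfp with the accession as filed and its product quenches rhodamine fluorescence; potency means the concentration at half of the fitted maximal effect; 0% = enzyme reaction without inhibitor and -100% = no enzyme wells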
#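 After 15 min at room temperature with compound, 15 nM Sfp received 5 uM rhodamine-CoA plus 12.5 uM BHQ-2-ybbR (50 mM Hepes pH 7.6, 10 mM MgCl2). Rate came from the fluorescence difference over 30 min, ex 525/em 598 nm.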
# Tau fibril FP: qHTS for Inhibitors of Tau Fibril Formation, Fluorescence Polarization | 280,000 tested, 0.39% active | Potency, µM (titrated, usually from 57.7 µM), without a hit: at the highest dose activity, negative = inhibition, most hits filed as inhibitors | K18 P301L tau heparin fibrillization, Alexa594 FP, 6 h; further: potency means the concentration at half of the fitted maximal effect; nearly all actives have a fitted effect of over 55% in size
# Target sequence (P10636 561-689 P618L limits assumed): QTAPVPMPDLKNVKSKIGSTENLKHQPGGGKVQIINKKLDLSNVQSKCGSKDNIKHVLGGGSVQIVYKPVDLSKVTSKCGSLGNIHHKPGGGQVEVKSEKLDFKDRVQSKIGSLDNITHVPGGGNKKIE
#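 Steps: dispense K18 P301L tau (15 uM plus 0.24 uM Alexa 594 tracer, final) in pH 7 sodium acetate; add compound; add heparin (20 uM final); incubate 6 hr, 37 C; add ThT (30 uM final); after 1 hr ambient, read FP.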
# Tau fluor counter: Counterscreen qHTS for Inhibitors of Tau Fibril Formation, Fluorescence Polarization; 280,000 tested, 0.93% active; tau K18 P301L Alexa594 fluorescence, heparin fibrillization; Potency, µM (highest dose often 57.7 µM), without a hit: at the highest dose activity change, negative = decrease; further: potency means the concentration at half of the fitted maximal effect; nearly all actives have a fitted effect of over 55% in size
#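 Human tau K18 P301L (15 uM unlabeled, 0.24 uM Alexa 594-labeled) in 100 mM sodium acetate pH 7 with 20 uM heparin, 6 hr at 37 C. ThT 30 uM added, 1 hr ambient; Alexa 594 FP and total fluorescence read at 555/632 nm.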
# Tau fibril ThT: qHTS for Inhibitors of Tau Fibril Formation, Thioflavin T Binding; Microtubule-associated protein tau (Homo sapiens), P10636; recombinant tau K18 P301L (four-repeat tau fragment), heparin-induced fibrillization, ThT fluorescence; Potency, µM (titrated, usually from 57.4 µM), for inactives: at the top dose activity, negative = inhibition, usual class: inhibitors; 270,000 tested, 2.1% active; further: potency means the concentration at half of the fitted maximal effect; nearly all actives have a fitted effect of over 55% in size
#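 Heparin-induced (20 uM) aggregation of recombinant human K18 P301L tau, 15 uM unlabeled with 0.24 uM labeled, pH 7 acetate buffer, 6 hr at 37 C with compound. Fibrils quantified by 30 uM ThT fluorescence after 1 hr ambient incubation.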
# * hit, by the source's call; ? = inconclusive; / = no result shown; [ ] = dose if it differs, or a comment. The list is not random: actives were taken first. Their share in the collection is about 5.2%. Unless noted, the call rests on the fitted dose curve; in most records, active means well fitted curve in the direction sought with a large enough effect; inconclusive means small, poorly fitted or top-dose-only effect, or another doubt; inactive means no such curve, though single readings can be large; an effect the other way counts as inactive or inconclusive. Unless noted, on the % scale 0 is the no-effect control and ±100 the full control effect.
SMILES,Coupling enz,Sfp PPTase inh,Tau fibril FP,Tau fluor counter,Tau fibril ThT
O=[N+]([O-])c1ccccc1CN1CCN(Cc2ccccn2)CC1,1.7,50.1µM*,7.6%,-5.0%,-7.1%
N#CC1=C(N)C(C#N)(C#N)C(c2cccnc2)C2CC(c3ccccc3)CC=C12 (stereo not drawn),2.6,-13.6%,?,-29.0%,25.1µM*
CN(C)c1ccc(-c2cncnc2NCCN2CCOCC2)cc1,-13.7,79.4µM*,/,/,/
Cn1c(-c2ccc(Br)o2)nc2ccccc21,-6.4,39.8µM*,-1.1%,10.3%,-0.1%
O=C(NCCO)c1cc2cc(Cl)cc(Cl)c2oc1=O,0.7,35.5µM*,-16.0%,-20.0%,?
Cc1nn(CCCC(=O)NCc2cccc(Cl)c2)c(=O)c2c1sc1ccccc12,/,/,-10.1%,?,-1.1%
c1c2c(cc3sc(N4CCOCC4)nc13)OCO2,-0.6,35.5µM*,-0.2%,-15.6%,?
CCOC(=O)c1cc(C#N)c(SCC(=O)O)[nH]c1=O,-0.9,50.1µM*,-3.9%,0.1%,-4.5%
COc1ccc(N2C(=O)/C(=C/c3cccnc3)NC2=S)cc1,-1.2,-4.3%,-11.2%,-1.5%,-1.9%
COc1ccc(-c2nc(SCC(=O)Nc3ccc4c(c3)OCCO4)c(-c3ccccc3)[nH]2)cc1,/,/,?,8.91µM*[quencher],?
CN1CCN(c2ccccc2NC(=O)c2ccc(-c3ccc(Cl)cc3Cl)o2)CC1,0.3,56.2µM*,4.3%,-23.5%,?
COc1cccc(Nc2nc(-c3sc(NC(=O)c4ccccc4)nc3C)cs2)c1,0.7,-2.5%,7.8%,31.6µM*[quencher],17.8µM*
COc1ccc(N2CCN(Cc3nc4c(c(=O)[nH]c(=O)n4C)n3CC(C)C)CC2)cc1,/,/,1.1%,-15.4%,-12.3%
COc1cc(-c2onc3ccc(Br)cc23)cc(OC)c1OC,-6.8,50.1µM*,-7.8%,-29.3%,?
COc1ccc(OCc2ccc(-c3nc(C#N)c(N4CCC(C)CC4)o3)o2)cc1,/,/,-2.8%,?,-10.2%
COC(=O)c1ccc(-c2ccc(/C=N/NC(=O)CC3(C)OCCCO3)o2)cc1,-1.4,50.1µM*,-1.3%,-3.0%,?
O=C(CSc1ccccn1)N1CCN(c2cccc(Cl)c2)CC1,-0.1,50.1µM*,-0.2%,-15.9%,?
N#CC1=C(N)SC(N)=C(C#N)C1c1ccc([N+](=O)[O-])cc1,-11.4,5.01µM*,-11.5%,?,20µM*
CCNC(=S)NS(=O)(=O)c1ccc(Cl)cc1,3.2,-6.5%,-3.2%,-1.6%,-3.1%
S=C(c1ccc(-c2cc(Cl)ccc2Cl)o1)N1CCOCC1,-1.4,25.1µM*,-1.3%,-24.4%,?
O=C(CSc1cnc2ccccc2n1)c1ccc(F)cc1,2.0,-61.3%,-10.9%,-14.9%,14.1µM*
COc1ccc2nc(NC(=O)Nc3ccccc3)sc2c1,3.9,21.4%,-14.2%,?,?
Nc1sccc1C(=O)c1ccccc1,-3.9,28.2µM*,2.2%,-16.2%,-16.2%
CC(C)c1ccc(CNCCSc2nnnn2-c2ccccc2)cc1,/,/,-10.9%,-19.5%,-17.9%
C=C(C(C)=O)C(O)c1ccco1 (stereo not drawn),1.0,?,?,-23.7%,28.2µM*
SMILES,Coupling enz,Sfp PPTase inh,Tau fibril FP,Tau fluor counter,Tau fibril ThT
CCCCCCc1ccc(C(=O)CCN(C)C)cc1,5.8,?,/,/,/
Cc1nc(NCc2ccccc2)c2nc(-c3ccccc3)n(CCN(C)C)c2n1,5.6,6.1%,3.7%,-9.3%,-9.6%
Cc1cc(-c2ccccc2)nc(N/N=C/c2ccccc2)n1,1.4,19.5%,/,/,/
COc1ccc(C)cc1Nc1cc(C)nc(C)n1,/,/,0.6%,-5.6%,-0.4%
O=C(Cc1ccccc1)Nc1nnc2n1CCS2,/,/,-6.5%,-7.9%,-8.7%
O=C(CN1C(=O)CCC1=O)Nc1nc(-c2ccccn2)cs1,1.0,50.1µM*,-1.4%,-2.4%,-5.0%
